Bioassay records: PubChem, National Center for Advancing Translational Sciences (NCATS)
KB-V1 cytotox: qHTS assay for MDR1-selective chemotherapeutics: Primary screen using the drug-selected MDR subline cells KB-V1. actives 3.4% (n = 400,000). Potency, µM (top dose mostly 46.1 µM), actives largely listed as cytotoxic. KB-V1 MDR cells viability, CellTiter-Glo, 72 h; note: nearly all actives have a fitted effect of over 60% in size
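Cytotoxicity toward P-gp-expressing KB-V1 cells was determined as loss of CellTiter-Glo luminescence after 72 h at 37 degrees C. Compounds were tested in quantitative HTS format across a concentration range, with curves fitted to normalized data.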
HT1080 IDH1KD tx: qHTS for induction of synthetic lethality in tumor cells producing 2HG: qHTS for the HT-1080-IDH1KD cell line | actives 2% (n = 360,000) | Potency, µM (highest dose often 46.1 µM), most hits filed as cytotoxic | HT-1080 IDH1 knockdown viability, ATP luminescence, 48 h
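Assay cells: HT-1080 with IDH1 knockdown, 750 per well, RPMI/5% FBS. Exposure: 48 h at 37 °C following 2 h pre-incubation. Read: CellTiter-Glo luminescence; fitted concentration-response, curve class assigned.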
SW480 rerep: A quantitative high throughput screen for small molecules that induce DNA re-replication in SW480 colon adenocarcinoma cells; SW480 DNA re-replication, Hoechst DNA content imaging, 48 h; Potency, µM (series often up to 46.1 µM), actives largely listed as activators; actives 1.8% (n = 340,000); AID 624297, 2012; note: nearly all actives have a fitted effect of over 55% in size
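First, 250 cells per well were seeded. Next, compound or vehicle (23 nL) was pinned in, plates sat 48 hr at 37 C. Finally Hoechst was added for 40 min before fluorescence scanning.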
MCF10A rereplic: A quantitative high throughput screen for small molecules that induce DNA re-replication in MCF 10a normal breast cells; AID 624296, 2012; actives 2.9% (n = 350,000); Potency, µM (titrated, usually from 46.1 µM), most hits filed as activators; MCF 10A DNA re-replication, Hoechst nuclear intensity, 48 h; note: nearly all actives have a fitted effect of over 50% in size
KB-3-1 cytotox: qHTS assay for MDR1-selective chemotherapeutics: Primary screen using the parental adenocarcinoma cell KB-3-1; KB-3-1 viability, CellTiter-Glo ATP luminescence, 72 h; Potency, µM (doses to about 46.1 µM), actives largely listed as cytotoxic; actives 1.4% (n = 400,000); note: nearly all actives have a fitted effect of over 60% in size
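Parental KB-3-1 viability, qHTS format: 72 h compound exposure, 37 °C; CellTiter-Glo; media-only wells and DMSO plates as controls; concentration-effect fits on corrected data.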
HT1080NT lethal: qHTS for induction of synthetic lethality in tumor cells producing 2HG: qHTS for the HT-1080-NT fibrosarcoma cell line | actives 1.6% (n = 360,000) | HT-1080-NT fibrosarcoma viability, CellTiter-Glo ATP luminescence, 48 h | Potency, µM (highest dose often 46.1 µM), usual class: cytotoxic;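 note: NT is the 2HG producing partner of a matched IDH1 knockdown line; nearly all actives have a fitted effect of over 55% in size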
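A 48-hour cytotoxicity screen used HT-1080-NT cells plated 2 hours before compound delivery. ATP-based CellTiter-Glo luminescence measured viability, normalized to DMSO and no-cell controls.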
Each line names hits and unclear results; the compound was inactive in the other large screens; ! = a repeat was not active. A selection: hits, their analogues and other compounds. The true share with any hit is near 7.9%. Calls come from the whole dose curve; as a rule, active = well fitted curve in the direction sought with a large enough effect; inconclusive = small, poorly fitted or top-dose-only effect, or another doubt; inactive = no such curve, though single readings can be large; an effect the other way counts as inactive or inconclusive.

CCOc1ccc(OCCOC(=O)CN2C(=O)NC3(CCCC3)C2=O)cc1	none
COc1ccc(S(=O)(=O)N(Cc2cc3cc(C)ccc3[nH]c2=O)CC2CCCO2)cc1 (centres undefined)	KB-V1 cytotox 7.31µM
CC1CC(C)CN(C(=S)Nc2ccc(OC(F)F)cc2)C1 (centres undefined)	KB-V1 cytotox 21µM
COCCNC(=O)C(=O)c1cc(C)n(-c2ccc([N+](=O)[O-])cc2)c1C	none
CCOC(=O)CSc1nnc(CNc2ccc(Cl)cc2)n1-c1ccccc1	none
COc1ccc(CCn2c(N)c(C(=O)NCc3ccco3)c3nc4ccccc4nc32)cc1OC	HT1080 IDH1KD tx 18µM, HT1080NT lethal inconclusive
CC(=O)Nc1c2c(nn1-c1ccccc1C)CS(=O)C2 (centres undefined)	none
COc1ccc(NC(=O)c2cc(S(=O)(=O)N3CCCC3)ccc2C)cn1	none
Cc1nc2ccccc2n1CC(O)Cn1c2ccccc2c2ccccc21 (centres undefined)	KB-V1 cytotox inconclusive, SW480 rerep inconclusive, MCF10A rereplic inconclusive, KB-3-1 cytotox 18µM
Cc1c(NC(=O)/C(C#N)=C/c2ccc(-c3cccc(Cl)c3)o2)c(=O)n(-c2ccccc2)n1C	KB-V1 cytotox 9.2µM, SW480 rerep inconclusive, MCF10A rereplic inconclusive, KB-3-1 cytotox inconclusive
O=C(c1ccc(Oc2ccc(C(F)(F)F)cc2[N+](=O)[O-])cc1)N1CCOCC1	KB-V1 cytotox 23.1µM, KB-3-1 cytotox inconclusive
CCOC(=O)/C(C#N)=C\C1=C(N2CCCC2)CC(C)(C)OC1	none
O=C(NCC(c1cccs1)N1CCOCC1)c1cc(F)cc(F)c1 (centres undefined)	KB-V1 cytotox inconclusive, HT1080 IDH1KD tx 5.8µM, KB-3-1 cytotox inconclusive, HT1080NT lethal 7.3µM (no result: SW480 rerep, MCF10A rereplic)
O=[N+]([O-])c1ccc(C=Nc2cccc3ccccc23)s1	KB-V1 cytotox inconclusive, HT1080 IDH1KD tx 23µM, SW480 rerep 6.5µM, MCF10A rereplic 21µM, KB-3-1 cytotox inconclusive
CCOc1ccc(S(=O)(=O)Nc2ccccc2SC)c2cccnc12	none
O=C(CSCc1ccc(Cl)cc1)Nc1cccc(C(=O)Nc2ccccc2C(=O)O)c1	HT1080 IDH1KD tx inconclusive, MCF10A rereplic inconclusive
COc1cc(N=c2ssnc2Cl)c(OC)cc1Cl	SW480 rerep inconclusive, MCF10A rereplic 21µM!, HT1080NT lethal inconclusive
Cc1ccc(N(CC(=O)Nc2cccc(Cl)c2)S(=O)(=O)c2cccs2)cc1	none (no result: HT1080 IDH1KD tx, SW480 rerep, MCF10A rereplic, HT1080NT lethal)
Cc1ccccc1NC(=O)CSc1nnc(CNC(=O)c2ccco2)n1C	none
CN1CCN(C(=O)c2cc3nc(-c4ccccc4)cc(-c4ccccc4)n3n2)CC1	HT1080 IDH1KD tx inconclusive, SW480 rerep inconclusive, MCF10A rereplic 13µM, HT1080NT lethal 14.6µM
O=C(c1ccc2noc(-c3ccccc3)c2c1)N1CCN(c2ccccc2)CC1	none
CCn1c(C(=O)N2CCCC(C(=O)NCCc3ccc(C)cc3)C2)cc2sccc21 (centres undefined)	KB-V1 cytotox 16µM, HT1080 IDH1KD tx inconclusive, SW480 rerep inconclusive, MCF10A rereplic inconclusive, KB-3-1 cytotox inconclusive, HT1080NT lethal inconclusive
CN1CCC(Nc2ncc3ncnc(Nc4ccc(F)c(Cl)c4)c3n2)CC1	SW480 rerep 13.3µM, MCF10A rereplic 3.35µM (no result: KB-V1 cytotox, HT1080 IDH1KD tx, KB-3-1 cytotox, HT1080NT lethal)
NC(=O)CCC(=O)N1CCCC(C(=O)c2ccc(C(F)(F)F)cc2)C1 (centres undefined)	KB-V1 cytotox inconclusive
COc1ccc(O)c(-c2cc(-c3ccc(F)cc3)n[nH]2)c1	HT1080 IDH1KD tx 23µM, MCF10A rereplic inconclusive, HT1080NT lethal inconclusive
